In the supplement of paper PMC13380429:

Tested on: Vero E6 infected with SARS-CoV-2
Assay: inhibition of SARS-CoV-2 cytopathic effect; higher = more antiviral protection, active = above 15
Conditions: 48 h

Measured: inhibition of SARS-CoV-2 cytopathic effect

COc1ccc(NS(=O)(=O)c2sc3ccc(Cl)cc3c2C)cc1N1CCNCC1
inactive: 1 nM 0.93% | 8.33 nM 3.35% | 100 nM 0.86% | 833.33 nM 3.23% | 10000 nM -3.32%

CCOC(=O)COc1ccc2c(=O)cc(-c3ccccc3)oc2c1 [efloxate]
inactive: 1 nM -1.98% | 8.33 nM 0.67% | 100 nM 0.32% | 833.33 nM -1.24% | 10000 nM -0.78%

O=C(O)c1ccc2[nH]cc(CCCCN3CC=C(c4ccccc4)CC3)c2c1 [carmoxirole]
inactive: 1 nM 1.76% | 8.33 nM 1.65% | 100 nM -1.21% | 833.33 nM 0.28% | 10000 nM 0.69%

CC(C)(C)c1ccc(CN2CCN(C(c3ccccc3)c3ccc(Cl)cc3)CC2)cc1 (stereo not given) [buclizine]
inactive: 1 nM -1.54% | 8.33 nM -0.87% | 100 nM 0.71% | 833.33 nM 0.45% | 10000 nM 2.38%

CCOC(=O)c1ccc(OC(=O)CCCCCNC(=N)N)cc1 [gabexate]
inactive: 1 nM -0.03% | 8.33 nM -1.96% | 100 nM 1.38% | 833.33 nM 3.6% | 10000 nM 3.31%

O=S(=O)(Cc1ccccc1)Nc1ccc(-c2ccc3c(cnn3-c3ccc(F)cc3)c2)c(C(F)(F)F)c1
inactive: 1 nM 0.84% | 8.33 nM 1.44% | 100 nM -0.94% | 833.33 nM 2.01% | 10000 nM -3.81%

CN(C)C(=O)[C@H](O)[C@H](Cc1ccccc1)NC(=O)c1cc2cc(Cl)ccc2[nH]1
inactive: 1 nM 0.8% | 8.33 nM -0.29% | 100 nM -0.45% | 833.33 nM 1.2% | 10000 nM 4.47%

O=c1[nH]c([C@@H]2CCCN2)nc2c1oc1ccc(Cl)cc12
inactive: 1 nM -0.27% | 8.33 nM 0.12% | 100 nM 1.61% | 833.33 nM -0.54% | 10000 nM -2.54%

COc1cc2c(c(OC)c1OC)-c1c(cc3c(c1OC)OCO3)C[C@H](C)[C@@](C)(O)C2 [schisandrol-B]
inactive: 1 nM 3.78% | 8.33 nM 3.17% | 100 nM 2.65% | 833.33 nM 2.33% | 10000 nM 1.68%

CC(O)Cn1cnc2c1c(=O)n(C)c(=O)n2C (stereo not given) [Proxyphylline]
inactive: 1 nM -1.14% | 8.33 nM -0.86% | 100 nM -0.81% | 833.33 nM -0.51% | 10000 nM 0.19%

COc1cc(Cc2cnc(N)nc2N)cc(OC)c1OC [trimethoprim]
inactive: 1 nM -0.11% | 8.33 nM 0.21% | 100 nM -0.75% | 833.33 nM 2.08% | 10000 nM 2.04%

COc1cc(C(=O)NCc2ccc(OCCN(C)C)cc2)cc(OC)c1OC [trimethobenzamide]
inactive: 1 nM -2.2% | 8.33 nM -1.41% | 100 nM 2.21% | 833.33 nM -1.81% | 10000 nM -0.65%

CCn1c(=O)c2c(nc(/C=C/c3ccc(OC)c(OC)c3)n2C)n(CC)c1=O [istradefylline]
inactive: 1 nM 1.05% | 8.33 nM -1.49% | 100 nM -0.91% | 833.33 nM -0.33% | 10000 nM 2.33%

CNC(=O)c1ccc(Nc2ncc(C(F)(F)F)c(NCc3nccnc3N(C)S(C)(=O)=O)n2)cc1 [defactinib]
inactive: 1 nM -2.21% | 8.33 nM -4.25% | 100 nM -0.22% | 833.33 nM -2.59% | 10000 nM -4.28%

O=C(Nc1ccc(C(F)(F)F)cn1)N1CCN(c2ncccc2C(F)(F)F)CC1
inactive: 1 nM -2.83% | 8.33 nM 0.93% | 100 nM 1.25% | 833.33 nM 1.49% | 10000 nM -0.71%

C[C@@H](O)[C@@H]1NC(=O)[C@H](CCCCN)NC(=O)[C@@H](Cc2c[nH]c3ccccc23)NC(=O)[C@H](Cc2ccccc2)NC(=O)[C@@H](NC(=O)[C@H](N)Cc2ccccc2)CSSC[C@@H](C(=O)N[C@H](CO)[C@@H](C)O)NC1=O [octreotide]
inactive: 1 nM 2.23% | 8.33 nM -0.63% | 100 nM -1.24% | 833.33 nM 3.26% | 10000 nM -1.58%

CCCCN(CCCC)CCCOC(=O)c1ccc(N)cc1 [butacaine]
inactive: 1 nM 1.8% | 8.33 nM 5.07% | 100 nM 2.1% | 833.33 nM -1.71% | 10000 nM -2.04%

CCNCCCNCCCCNCCCNCC
inactive: 1 nM -0.97% | 8.33 nM 1.01% | 100 nM 3.25% | 833.33 nM 3.4% | 10000 nM 11.4%
